The subject of assay [1] is XIP peptide (Xip251-270) binding. Briefly: XIP fragment 251-270 binding compounds – biochemical, small-molecule microarray, fluorescence 635/667 nm, 0.1 µg/mL protein, primary screen (AID 1182). Conditions: fluorescent protein binding, 635 nm, higher = more signal, called active from +8 up or from −8 down.
The next assay deals with XIP peptide (Xip251-270). Briefly: compounds binding XIP fragment 251-270 – biochemical, small-molecule microarray, fluorescence 635/667 nm, 0.5 µg/mL protein, primary screen (AID 1183). The following applies: fluorescence 635 nm, higher = more signal.
Assay [2] is described as follows: blood-stage malaria parasite viability loss – strain 3D7, DAPI fluorescence, 100 nL, primary screen (AID 1184).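 Further: parasites grown inside human red blood cells in medium with human serum.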 The following applies: P. falciparum 3D7 growth, 3 d, higher = more signal.
Assay [3] deals with Homeobox protein Hox-A13 (Mus musculus) (UniProt Q62424). The experiment in a line: disruptors of Hoxa13 oligonucleotide interaction – biochemical, fluorescence polarization, labeled oligonucleotide, primary screen (AID 1185). Conditions: Hoxa13:DNA binding, 15 min, higher = more signal, called active from +8 up or from −8 down. (In general: In fluorescence polarisation assays a small probe gives low polarisation when free and higher when bound to something large.)
Homeobox protein Hox-A13 (Mus musculus), sequence (Q62424 whole entry, looked up): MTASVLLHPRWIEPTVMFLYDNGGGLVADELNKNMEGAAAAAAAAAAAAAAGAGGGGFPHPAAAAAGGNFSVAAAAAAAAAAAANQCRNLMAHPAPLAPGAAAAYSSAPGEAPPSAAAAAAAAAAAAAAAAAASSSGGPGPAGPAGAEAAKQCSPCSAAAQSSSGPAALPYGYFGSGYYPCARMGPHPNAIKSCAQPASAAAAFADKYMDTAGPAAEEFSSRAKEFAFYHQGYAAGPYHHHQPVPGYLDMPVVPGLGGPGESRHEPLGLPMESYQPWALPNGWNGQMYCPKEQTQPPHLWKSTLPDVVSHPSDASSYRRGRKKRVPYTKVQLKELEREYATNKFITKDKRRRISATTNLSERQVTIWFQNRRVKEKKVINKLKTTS

Assay [4] can be described thus: blockers of DNA damage checkpoint Chk1 activation – imaging, HeLa, hydroxyurea, phospho-Chk1 antibody, percent positive cells, primary screen (AID 1186). Conditions: hydroxyurea-induced phospho-Chk1 immunofluorescence imaging, higher = more signal.
Assay [5] in a line: blockers of DNA damage checkpoint Chk1 activation – imaging, HeLa, hydroxyurea, phospho-Chk1 nuclear intensity, primary screen (AID 1187). The following applies: hydroxyurea-induced phospho-Chk1 immunofluorescence imaging, higher = more signal.

Activity calls are given as the source filed them. Unless noted, how the calls were made is not given here.

For the compound `CN1C(=O)C2C(C1=O)C1C=C(c3ccc(CO)cc3)C2C(c2cccs2)N1C` (configuration not stated), the composite z-score in assay [1] is 0.482 (inactive); in the assay with XIP peptide (Xip251-270), -0.202. Also, the z-score was -2.32 in assay [2], -6.12 (inactive) in assay [3], -0.89 (inactive) in assay [4] and -0.76 (inactive) in assay [5].
As to `C[N+](C)(C)CCCCCCNC(=O)[C@@H]1C[C@@H]2C(=O)N[C@@H](Cc3ccccc3)C(=O)N2[C@@H]1c1ccc(O)cc1`, the composite z-score in assay [1] is 1.13 (inactive); in the assay on XIP peptide (Xip251-270), 0.841. Besides, the z-score was -0.324 in assay [2], -2.44 (inactive) in assay [3], 0.459 (inactive) in assay [4] and 0.496 (inactive) in assay [5].
`COCCOC(=O)N1C(=O)[C@@]2(c3ccccc31)[C@H](c1ccc(OCCO)cc1)N1[C@H](c3ccccc3)[C@H](c3ccccc3)OC(=O)[C@H]1[C@@H]2C(=O)N1CCN(c2ncccn2)CC1`: the composite z-score in assay [1] is 0.522 (inactive); in the assay with XIP peptide (Xip251-270) it was 0.772. The z-score was -2.33 in assay [2], -0.376 (inactive) in assay [3], 0.0223 (inactive) in assay [4] and 0.242 (inactive) in assay [5].
`NCCCC[C@@H]1NC(=O)[C@H]2C[C@@H](C(=O)NCc3ccc(F)cc3)[C@@H](c3ccc(O)cc3)N2C1=O`: the composite z-score in assay [1] is 2.07 (inactive); with XIP peptide (Xip251-270) it was 0.563. Besides, the z-score in assay [2] was 0.338; in assay [3] it was -4.42 (inactive); in assay [4], -0.52 (inactive); in assay [5], -0.367 (inactive).
Take `CO[C@H]1O[C@H](CO)[C@@H](OC(=O)Nc2ccc(C(F)(F)F)cc2)[C@H](OC(=O)Nc2ccccc2-c2ccccc2)[C@@H]1OC(=O)Nc1ccccc1-c1ccccc1`: the composite z-score in assay [1] was 1.39 (inactive); in the assay with XIP peptide (Xip251-270), 0.827. For the same compound, the z-score in assay [2] was -2.28; in assay [3], -4.13 (inactive); in assay [4], 0.206 (inactive); in assay [5] it was 0.0324 (inactive).
With `Cc1ccc(F)cc1S(=O)(=O)N[C@@H]1CCN(Cc2ccc3c(c2)OCO3)C1`, the composite z-score is 0.92 (inactive) in assay [1] and 0.321 with XIP peptide (Xip251-270). Besides, the z-score in assay [2] was 0.531; in assay [3], -3.75 (inactive); in assay [4], -0.201 (inactive); in assay [5] it was -0.271 (inactive).
Turning to `C=CCC(OC(C)=O)[C@@H]1[C@@H](N(Cc2cccc3ccccc23)C(=O)c2cccc3ccccc23)c2cc(OCCCO)ccc2N1C(=O)Cc1ccc2ccccc2c1` (some centres not stated), the composite z-score in assay [1] was 0.457 (inactive); with XIP peptide (Xip251-270) it was -0.716. For the same compound, the z-score in assay [2] was -1.35; in assay [3] it was -2.12 (inactive); in assay [4], 0.233 (inactive); in assay [5], 0.42 (inactive).
For the compound `CC=CC(O)C1C=CC2C(=O)N(C)C(=O)C2N1NC(=O)OC(C)(C)C` (configuration not stated), the composite z-score in assay [1] was -0.3 (inactive); in the assay on XIP peptide (Xip251-270), 0.335. The z-score in assay [2] is 0.675; in assay [3], -1.46 (inactive); in assay [4] it was 0.698 (inactive); in assay [5] it was -0.0345 (inactive).
In the case of `C=CCC(OC(C)=O)[C@@H]1[C@@H](N(Cc2ccc(-c3cccc(C(F)(F)F)c3)o2)C(=O)Cc2ccc(F)cc2)c2cc(OCCCO)ccc2N1C(=O)c1ccc2ccccc2c1` (some centres not stated), the composite z-score was -0.502 (inactive) in assay [1] and -0.669 in the assay with XIP peptide (Xip251-270). Moreover, the z-score in assay [2] is -0.681; in assay [3], -1.3 (inactive); in assay [4], 0.627 (inactive); in assay [5], 0.835 (inactive).
Take `CC(C)(C)OC(=O)CC[C@]1(C(N)=O)N=C(c2ccc(OCCCO)cc2)O[C@H]1c1ccccc1CN=[N+]=[N-]`: the composite z-score in assay [1] is -0.226 (inactive); with XIP peptide (Xip251-270), 0.819. Moreover, the z-score in assay [2] is -0.176; in assay [3], -4.12 (inactive); in assay [4], -0.198 (inactive); in assay [5], 0.0796 (inactive).
For `[N-]=[N+]=NCc1ccccc1[C@@H]1OC(c2ccc(OCCCO)cc2)=N[C@]1(Cc1ccccc1)C(=O)NCc1ccccc1`, the composite z-score is 0.362 (inactive) in assay [1] and 0.573 with XIP peptide (Xip251-270). In addition, the z-score is -2.24 in assay [2], 2.8 (inactive) in assay [3], -0.306 (inactive) in assay [4] and -0.144 (inactive) in assay [5].
Consider `C=CCC(OC(C)=O)[C@@H]1[C@@H](N(Cc2ccc(-c3cccc(C(F)(F)F)c3)o2)C(=O)Cc2ccc(OC)cc2)c2cc(OCCCO)ccc2N1C(=O)c1ccc2ccccc2n1` (some centres not stated), for which the composite z-score was -0.155 (inactive) in assay [1] and -0.118 with XIP peptide (Xip251-270). In addition, the z-score is -2.2 in assay [2], -2.25 (inactive) in assay [3], 0.401 (inactive) in assay [4] and 0.966 (inactive) in assay [5].
Regarding `COCCCNC(=O)[C@@]1(Sc2ccc(C)cc2)CC(=O)N(C2CCCCC2)[C@@H]1c1ccc(CO)cc1I`, the composite z-score in assay [1] was -0.159 (inactive); in the assay on XIP peptide (Xip251-270) it was 0.736. Further, the z-score in assay [2] is -1.39; in assay [3], -5.66 (inactive); in assay [4] it was 0.46 (inactive); in assay [5] it was 0.268 (inactive).
On to `COC(=O)[C@]1(CO)N=C(c2ccc(OCCCO)cc2)O[C@@H]1c1ccccc1CN=[N+]=[N-]`, for which the results for the composite z-score (in assay [1]; in the assay with XIP peptide (Xip251-270)) were 0.495 (inactive) and -0.116, respectively. Moreover, the z-score in assay [2] is -0.217; in assay [3] it was -5 (inactive); in assay [4] it was -0.33 (inactive); in assay [5] it was -0.658 (inactive).
For `C[N+](C)(C)CCCC[C@@H]1NC(=O)[C@H]2C[C@@H](C(=O)NCCCCCNC(=O)CS)[C@@H](c3ccc(O)cc3)N2C1=O`, the composite z-score was 0.949 (inactive) in assay [1] and 0.696 in the assay on XIP peptide (Xip251-270). In addition, the z-score in assay [2] was -0.0941; in assay [3], -0.677 (inactive); in assay [4], 0.0225 (inactive); in assay [5], 0.579 (inactive).
Consider `CC(c1ccccc1)C(O)C1C=CC2C(=O)N(c3ccccc3)C(=O)C2N1Nc1ccc(C#N)cc1` (configuration not stated), for which the composite z-score in assay [1] was 0.235 (inactive); in the assay on XIP peptide (Xip251-270), 0.784. Moreover, the z-score in assay [2] was 0.526; in assay [3], -1.21 (inactive); in assay [4], -0.325 (inactive); in assay [5], 0.313 (inactive).
As to `CCCCC(=C=CC[C@H](O)c1ccc(OCCO)cc1)C[C@H](O)c1ccccn1`, the composite z-score is 0.575 (inactive) in assay [1] and 0.645 with XIP peptide (Xip251-270). The z-score in assay [2] is -0.593; in assay [3], -5.18 (inactive); in assay [4], 0.203 (inactive); in assay [5], 0.451 (inactive).

The values above are taken from PubChem BioAssay.
